Results as given in PubChem BioAssay (Tox21).
Inconclusive results are not listed. Values without a mark were called inactive. Calls of active or inactive are those of the source. Calls come from the whole dose curve.

Test: qHTS assay to identify small molecule agonists of the hypoxia (HIF-1) signaling pathway - cell viability counter screen (AID 1224844); note: nearly all actives have a fitted effect of over 50% in size
Settings: HRE-bla ME-180 viability, CellTiter-Glo luminescence, 17 h; series mostly up to 76.8 µM; activity change, negative = cytotoxicity: at the top concentration
Text: National Center for Advancing Translational Sciences [NCATS]
NIH Chemical Genomics Center [NCGC]
U.S. Environmental Protection Agency [EPA]
National Institutes of Environmental Health Sciences [NIEHS]
National Toxicology Program [NTP]
U.S. Food and Drug Administration [FDA]
Hypoxia-inducible factor-1 (HIF-1) is the major hypoxia-regulated transcription factor that controls cellular responses to low oxygen concentration. HIF-1 is composed of two subunits: hypoxia responsive HIF-1-alpha and constitutively expressed HIF-1-beta, which is also known as aryl hydrocarbon receptor nuclear translocator. During hypoxic conditions, HIF-1-alpha heterodimerizes with HIF-1-beta and translocates into the nucleus where the HIF-1 complex binds to the hypoxia-response element (HRE) and activates expression of target genes such as VEGF (vascular endothelial growth factor). The HIF-1 pathway is essential to normal growth and development, and is involved in the pathophysiology of cancer, inflammation, and ischemia.
Using a beta-lactamase reporter-gene under control of the hypoxia response element, a cell-based assay [CellSensor(TM) HRE-bla ME-180 from Life Technologies, Carlsbad, CA] was used to measure hypoxia-induced signaling. Tox21 10K library compounds were measured for their ability to induce the reporter gene activity. The cytotoxicity of the Tox21 compound library against HRE-bla ME-180 cell line was tested in parallel by measuring cell viability using CellTiter-Glo assay (Promega, Madison, WI) in the same assay wells.
Tox21 Assay Protocol Summary:
HRE-bla ME-180 cells were dispensed at 2,000 cells per well in 6 uL of assay medium containing 0.5% dialyzed FBS into black wall/clear-bottom 1536-well plates using a Multidrop Combi (Thermo Scientific, Waltham, MA) dispenser. After the assay plates were incubated at 37C and 5% CO2 for 5 hrs, 23 nL of compounds dissolved in DMSO, positive controls or DMSO only was transferred to each well of the assay plate using a Pintool station (Kalypsys, San Diego, CA). The assay plates were incubated at 37C and 5% CO2 for 17 hrs. One uL of LiveBLAzerTM B/G FRET substrate (CCF4-AM) (Life Technologies) was added to each well using a Flying Reagent Dispenser (FRD, Aurora Discovery, San Diego, CA). After 2 hr incubation at room temperature, fluorescence intensity (405 nm excitation, 460 nm and 530 nm emissions) was measured using an Envision plate reader (PerkinElmer, Shelton, CT). For cytotoxicity, 4 ul/well of CellTiter-Glo reagent was added into the assay plates using an FRD. After 30 min incubation at room temperature, the luminescence intensity was measured using a ViewLux plate reader (PerkinElmer).
% is set by controls: 0 for no effect and ±100 for the full control effect; potency is the fitted concentration of half-maximal effect.

| Compound | activity change, negative = cytotoxicity | Potency |
| --- | --- | --- |
| CCOC(=O)CC(=O)c1cc(F)c(Cl)nc1Cl | 2.33% | – |
| Cc1ccc(C(=O)C(C)CN2CCCCC2)cc1 (stereo not given) | 11.5% [at 35.3 µM] | – |
| CN(C)CC[C@@H](c1ccc(Br)cc1)c1ccccn1 | -1.52% [at 35.3 µM] | – |
| CCN(CC)CCOc1ccc2c(c1)C(=O)c1cc(OCCN(CC)CC)ccc1-2 | -2.09% [at 35.3 µM] | – |
| CC1CCc2cc(F)cc3c(=O)c(C(=O)O)cn1c23 (stereo not given) | 4.53% [at 35.3 µM] | – |
| O=C(O)c1cn(C2CC2)c2cc(Cl)c(F)cc2c1=O | -0.66% [at 35.3 µM] | – |
| CC(C(=O)O)c1ccc(-c2ccccc2)c(F)c1 (stereo not given) | 1.91% | – |
| ClC(Cl)(Cl)c1ccc(C(Cl)(Cl)Cl)cc1 | -2.28% | – |
| Oc1ccc2c(c1)OCO2 | -0.344% | – |
| CC(=O)N(CC(=O)N(C)C)c1ccccc1 | -1.39% [at 35.3 µM] | – |
| COCCO | 11.6% | – |
| O=C(c1ccc(O)cc1)c1ccc(O)cc1 | 6.64% | – |
| N#CCc1cccc(C(F)(F)F)c1 | 11.5% | – |
| CCCCOC(O)CC (stereo not given) | -11.2% | – |
| CC(=O)/C=C/C1C(C)=CCCC1(C)C (stereo not given) | -15.2% | – |
| NC(N)=NN=C(/C=C/c1ccc([N+](=O)[O-])o1)/C=C/c1ccc([N+](=O)[O-])o1 | – | 8.49 µM (active) |
| CC[C@@H]1C[C@H](N(Cc2cc(C(F)(F)F)cc(C(F)(F)F)c2)C(C)=O)c2cc(C(F)(F)F)ccc2N1C(=O)OC(C)C | 0.361% | – |
| CCCCCCCCCC(=O)OCC | -0.509% | – |
| O=CNc1ccccc1 | -29% | – |
| CCN(CCO)CCCC(C)Nc1ccnc2cc(Cl)ccc12 (stereo not given) | 2.32% [at 6.97 µM] | – |

| Compound | activity change, negative = cytotoxicity | Potency |
| --- | --- | --- |
| COc1cc(C(C)(C)C)c(O)c(C(C)(C)C)c1 | 7.48% | – |
| Cc1cc(NC(=O)C(=O)O)cc(C)c1Oc1ccc(O)c2c1CCC2 | -4.78% | – |
| Cc1cc(C)c(S(=O)(=O)O)cc1N=Nc1cc(S(=O)(=O)O)c2ccccc2c1O | 1.47% | – |
| C=C(C)C(=O)OCCN(C)C | -1.81% | – |
| COc1ccc2[nH]c(S(=O)Cc3ncc(C)c(OC)c3C)nc2n1 (stereo not given) | 3.74% [at 35.3 µM] | – |
| CC[C@H](C)[C@H](N)C(=O)O | 2.58% [at 35.3 µM] | – |
| O=C(O)Cn1c(C(=O)Nc2nc(-c3ccccc3Cl)cs2)cc2ccccc21 | – | 8.49 µM (active) |
| O=C(O)c1cccc(N(Cc2cccnc2)c2ccc(OC(F)F)c(OC(F)F)c2)c1 | -0.746% | – |
| O=[N+]([O-])c1cc[n+]([O-])cc1 | 0.763% | – |
| O=C(CCN1CCN2CCCC2C1)N1c2ccccc2Sc2ccc(Cl)cc21 (stereo not given) | 1.19% [at 15.8 µM] | – |
| CCc1nn(C2CCCCC2)c2cc(C3(C#N)CCC(C(=O)O)CC3)ccc12 (stereo not given) | 7.24% | – |
| CCC(=O)OC(C)(C)C1CC=C(C)CC1 (stereo not given) | -11.2% | – |
| O=C1CCCCCO1 | 0% | – |
| N=C(N=C(N)N)N1CCOCC1 | -2.45% [at 35.3 µM] | – |
| CC(C)NCC(O)COc1ccc(CC(N)=O)cc1 (stereo not given) | 10.2% | – |
| CN(C)CCCOc1nn(Cc2ccccc2)c2ccccc12 | 10.6% [at 35.3 µM] | – |
| CC(C)CCCC(C)CCO (stereo not given) | 1.63% | – |
| CCOC(=O)C1=C(C)NC(C)=C(C(=O)OC)C1c1cccc([N+](=O)[O-])c1 (stereo not given) | 1.63% [at 35.3 µM] | – |
| CCCCCCCCCO | -3.52% | – |
| CCCCOC(=O)/C=C\C(=O)OCCCC | 3.48% | – |
